Here are results for 46 compounds from PubChem BioAssay AID588855 (National Center for Advancing Translational Sciences (NCATS), 2011).

Molecules are shown by their SMILES. Hit rate of the full screen: of about 410,000 compounds, about 5,000 (1.2%) were called active. About 13% were inconclusive and are not listed. For the sample, actives were picked, then their nearest neighbours and some compounds at random. Unmarked numbers belong to inactive results. Calls follow the shape of the dose curve; as a rule, active = well fitted inhibition curve with a large enough effect; inconclusive = small, poorly fitted or top-dose-only effect; inactive = no such curve, though single readings can be large or run the other way.
% is scaled to controls: 0 for no effect and ±100 for the full control effect; potency is read from the fitted curve at half-maximal effect.

A short description of this assay: qHTS for Inhibitors of TGF-b. Also: nearly all actives have a fitted effect of over 65% in size. Particulars: HepG2 CAGA-GFP TGF-b/SMAD3 reporter, GFP fluorescence, 18 h, TGF-beta stimulated, 500 pg/mL final; series mostly up to 46.1 µM; activity, negative = inhibition: at the top concentration. The method, boiled down: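 Read-out: total well GFP (ex488/em500-530) summed from mean per-cell fluorescence. Cells: HEPG2 CAGA-GFP, 1% FBS DMEM, 18 h at 37 degrees C with 500 pg/mL final TGF-beta. Unstimulated wells served as the full-inhibition control; stimulated DMSO wells = 0%.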
For orientation: In qHTS, concentration-response curves come from the screen itself.
Take `Cc1cccc(Cn2c(CN3CCC(C(=O)NCc4ccccc4Cl)CC3)cc3ccccc32)c1`: the “activity, negative = inhibition” value is -8.43%.
Turning to `COc1ccc(C(C(=O)NC2CCCCC2)N(C(=O)CCl)c2ccccc2Cl)cc1` (stereo unspecified), the “activity, negative = inhibition” value was 5.59%.
With `Cc1ccc(-c2cn3c(n2)sc2cc(C(=O)NCc4cccs4)ccc23)c(C)c1`, the “activity, negative = inhibition” value is -4.09%.
With `CCS(=O)(=O)c1ncc(N(Cc2ccc(F)cc2)Cc2ccco2)c(C(=O)Nc2cc(C)ccc2C)n1`, the “activity, negative = inhibition” value is 1.57%.
On to `CCc1ccccc1NC(=O)c1cnn(-c2ccc(F)cc2)c1C1CCNCC1`, for which the “activity, negative = inhibition” value was 3.86%.
With `CCCCCCCNc1ccc(/C=C/c2ccnc3ccccc23)cc1`, the “activity, negative = inhibition” value was -2.79%.
As for `COc1ccc(CCNC(=O)COC(=O)Cc2cc(OC)c(OC)c(OC)c2)cc1`, the “activity, negative = inhibition” value is -3.46%.
In the case of `CCc1ccccc1N1CC(c2nc3ccccc3n2CCCCOc2ccccc2)CC1=O` (stereo unspecified), the “activity, negative = inhibition” value was -0.426%.
On to `CNc1ccc(-c2nc(-c3ccco3)no2)cc1[N+](=O)[O-]`, for which the “activity, negative = inhibition” value was -2.19%.
As for `C/C(=N\NC(=O)Cc1ccc(Cl)cc1)c1ccccn1`, the Potency is 3.98 µM (active).
Regarding `CC1=C(C(=O)N2CCOCC2)CC(CC(=O)NCCN2CCOCC2)C(=O)N1CCC1=CCCCC1` (stereo unspecified), the “activity, negative = inhibition” value was 7.65%.
Consider `COc1cccc(CNc2nc(NCc3ccccc3OC)nc3ccsc23)c1`, for which the Potency was 10 µM (active).
Consider `Cc1ccc(C)c(S(=O)(=O)N2CCN(CC(=O)Nc3ccc([N+](=O)[O-])cc3)CC2)c1`, for which the Potency is 8.91 µM (active).
In the case of `O=C(CSc1nc(=O)[nH]c2c1CCCC2)Nc1cc(C(F)(F)F)ccc1Cl`, the “activity, negative = inhibition” value is -0.244%.
For `O=c1cc(CN2CCCCCCC2)c2c(ccc3ccccc32)o1`, the “activity, negative = inhibition” value is 0.276%.
For the compound `COc1ccccc1NC(=O)c1cc(Cl)nnc1Cl`, the “activity, negative = inhibition” value is 2.59%.
Turning to `CCCCN1C(=O)c2[nH]nc(-c3ccccc3O)c2C1c1cccc(OCc2ccccc2)c1` (stereo unspecified), the Potency is 15.8 µM (active).
Consider `Cc1cccc(NC(=O)Cn2cc(S(=O)(=O)Cc3ccccc3Cl)c3ccccc32)c1`, for which the “activity, negative = inhibition” value is 0%.
As to `CCOC(=O)c1ccc(NC2=CC(c3ccc(OCC)cc3)N(c3ccc(C(=O)OCC)cc3)C2=O)cc1` (stereo unspecified), the “activity, negative = inhibition” value is 11.5%.
Turning to `Cc1ccc(Cn2c(=O)n(CCCC(=O)NCc3ccccc3Cl)c(=O)c3ccccc32)cc1`, the “activity, negative = inhibition” value is 3.91%.
`CCOc1ccc(NC(=O)CC2C(=O)N(c3cccc(OC)c3)C(=O)N2C2CCCCC2)cc1` (stereo unspecified): the “activity, negative = inhibition” value is -13.9%.
Regarding `Cc1nn(Cc2ccc(Cl)cc2)c(Cl)c1/C=N/NC(=O)CNc1ccccc1F`, the “activity, negative = inhibition” value was 0%.
The same measure, in the same setting: in the case of `COc1ccc(CN2CCC(=O)c3ccccc3S2(=O)=O)cc1` it was -1.44%; in that of `Cc1ccc(C)c(N2CCN(c3ccc4cc(S(=O)(=O)N5CCC(C)CC5)ccc4n3)CC2)c1`, 15.4%.
Take `COc1cc(/C=C/C(=O)N2CCc3ccccc3C2)cc(OC)c1OC`: the “activity, negative = inhibition” value was 14.2%.
For the compound `CCN(CC)C(=O)[C@H]1CC(CC(=O)NCc2ccco2)C(=O)N2CCc3c([nH]c4ccccc34)[C@]12C` (stereo partly specified), the “activity, negative = inhibition” value is -5.13%.
Regarding `CCOc1cc(C2C(C(=O)c3ccco3)=C(O)C(=O)N2Cc2ccccc2)ccc1O` (stereo unspecified), the “activity, negative = inhibition” value is -23%.
For the compound `C/C(=N\Nc1ccc(Cl)nn1)c1ccccc1O`, the Potency was 1.26 µM (active).
Turning to `CC1(C(=O)Nc2cccc3c2CCCC3)CCN1C(=O)CCc1ccc(Cl)cc1Cl` (stereo unspecified), the Potency is 12.6 µM (active).
In the case of `O=C(Cc1ccc(Cl)cc1)Nc1ccc2nn(-c3ccc(Cl)cc3)nc2c1`, the “activity, negative = inhibition” value was -5.09%.
Take `COC(=O)c1ccc(OCC(=O)NC(C)(C)C)cc1`: the “activity, negative = inhibition” value is 4.89%.
As for `Cc1cc(C)cc(NC(=O)CSc2oc(-c3ccccc3)nc2S(=O)(=O)c2ccc(Cl)cc2)c1`, the “activity, negative = inhibition” value was 4.95%.
For `COc1ccc(-c2cn3c(C)c(C(=O)Nc4cc(C)cc(C)c4)sc3n2)cc1`, the “activity, negative = inhibition” value is 0.33%.
Same read-out and setting: the same measure for `O=C(c1ccc2c(c1)N(Cc1ccccc1F)C(=O)c1ccccc1S2(=O)=O)N1CCOCC1`: 1.56%; for `CN1C[C@@H](CO)O[C@@H](n2cnc3c(N4CCN(CCO)CC4)ncnc32)C1`: 27.1%.
On to `Cc1cccc(C)c1NC(=O)CN(C)C(=O)CCC(=O)c1ccccc1`, for which the “activity, negative = inhibition” value was 2.94%.
As to `O=C(CSc1oc(-c2ccc(F)cc2)nc1S(=O)(=O)c1ccc(Br)cc1)NC1CCCCC1`, the “activity, negative = inhibition” value was 11.8%.
Regarding `COc1ccc(CNC(=O)C[C@H]2C[C@H](C(=O)N3CCOCC3)[C@@]3(CCC4CCCC4)c4[nH]c5ccc(Cl)cc5c4CCN3C2=O)cc1OC`, the Potency was 1.78 µM (active).
`Cc1nc2c(OCc3ccc(Cl)cc3Cl)cccn2c1N(C)CC1CC1`: the Potency was 11.2 µM (active).
`FC(F)(F)c1cc(Nc2nc3ccccc3c3nncn23)ccc1Cl`: the Potency is 17.8 µM (active).
Consider `Cc1ccc(C)c(N2CCN(C(c3ccccc3)c3nnc(-c4ccccc4)o3)CC2)c1` (stereo unspecified), for which the “activity, negative = inhibition” value is -6.53%.
`COc1cccc2sc(N(CCCN(C)C)C(=O)C(c3ccccc3)c3ccccc3)nc12`: the Potency is 12.6 µM (active).
Regarding `CC(=O)c1ccc(NC(=O)Nc2ccc([N+](=O)[O-])cc2C)cc1`, the “activity, negative = inhibition” value is 3.93%.
For `COc1ccc(Nc2ncc(C(=O)Nc3cc(C)ccc3OC)c3ccccc23)cc1`, the “activity, negative = inhibition” value was -2.57%.
Same read-out and setting: the same measure for `COc1cc(C2c3c(oc4ccccc4c3=O)C(=O)N2c2nc(C)c(C)s2)ccc1O` (stereo unspecified): -4.72%; for `CCOCCc1nn2c(=O)cc(COC(=O)CNC(=O)c3ccc(C(C)(C)C)cc3)nc2s1`: -31.7%.
